Peg3 imprint: qHTS Assay for Compounds that Induce Erasure of Genomic Imprints | Potency, µM (doses to about 60.7 µM), inactives show at the highest dose activity change, positive = activation, hits mostly activators | hit rate 0.02% among 110,000 | mouse ES Peg3-LacZ reporter, beta-gal luminescence, 40 h; note: potency is the fitted concentration of half-maximal effect
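Imprint erasure is scored as LacZ activity from the silenced maternal Peg3 allele in feeder-free female ES cells cultured 40 h with LIF. Luminescence is normalized to in-plate negative controls and fitted to the Hill equation.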
HEK293 cAMP cs: qHTS Assay for Agonists of the Thyroid Stimulating Hormone Receptor: Activators of Intracellular cAMP Concentrations in Parental HEK 293. parental HEK293 CNG cAMP sensor, membrane potential fluorescence. Potency, µM (series often up to 57.1 µM), for the others: at the top dose activation, most hits filed as activators. hit rate 2.5% among 73,000; note: potency is the fitted concentration of half-maximal effect; % of control where 0% means no effect; nearly all actives have a fitted effect of over 55% in size
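Parental HEK 293 cells stably expressing a cAMP-gated CNG channel were loaded with membrane potential dye containing 100 uM RO 20-1724 for 60 min. Compound added for 30 min; depolarization read as fluorescence intensity at 590 nm.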
TSHR ag: qHTS Assay for Agonists of the Thyroid Stimulating Hormone Receptor; HEK293-CNG-TSHR cells (CNG channel as cAMP sensor), membrane potential dye, cAMP; Potency, µM (doses to about 57.1 µM), for inactives: at the highest dose activation, hits mostly activators; hit rate 0.48% among 73,000; AID 926, 2007; active = well fitted activation curve with a large enough effect in the main read-out, with a control signal flat, not every such curve was filed as active; inconclusive = small, poorly fitted or top-dose-only effect, or a change in a side signal; inactive = no such curve, though single readings can be large or run the other way; % of control where 0% means no effect;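 note: the control signal comes from parental cells without the receptor; potency is the fitted concentration of half-maximal effect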
Target sequence (P16473 whole entry, looked up): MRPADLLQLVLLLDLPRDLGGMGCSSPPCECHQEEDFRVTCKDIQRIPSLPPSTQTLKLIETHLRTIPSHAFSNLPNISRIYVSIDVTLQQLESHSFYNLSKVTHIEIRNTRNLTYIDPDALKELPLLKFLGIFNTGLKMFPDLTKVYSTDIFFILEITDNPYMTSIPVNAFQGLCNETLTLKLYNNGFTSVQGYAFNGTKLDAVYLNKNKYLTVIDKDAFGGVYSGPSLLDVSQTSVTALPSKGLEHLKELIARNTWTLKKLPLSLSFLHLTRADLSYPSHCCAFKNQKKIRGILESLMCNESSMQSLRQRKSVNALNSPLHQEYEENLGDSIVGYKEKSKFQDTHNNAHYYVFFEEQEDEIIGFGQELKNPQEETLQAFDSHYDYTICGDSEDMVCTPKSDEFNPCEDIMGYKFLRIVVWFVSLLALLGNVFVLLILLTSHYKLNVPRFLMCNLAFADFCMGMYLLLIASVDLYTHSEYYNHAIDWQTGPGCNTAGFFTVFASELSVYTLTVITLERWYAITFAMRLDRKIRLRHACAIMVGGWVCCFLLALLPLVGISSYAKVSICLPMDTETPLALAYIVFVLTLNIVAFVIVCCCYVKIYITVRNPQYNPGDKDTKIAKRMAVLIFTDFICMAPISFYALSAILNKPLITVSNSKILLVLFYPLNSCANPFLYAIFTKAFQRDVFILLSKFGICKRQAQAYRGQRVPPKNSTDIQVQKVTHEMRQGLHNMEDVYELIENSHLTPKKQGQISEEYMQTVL
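HEK 293 cells stably expressing TSHR and a modified CNG channel, with CNG-only parental cells as counterscreen, were preloaded 60 min at room temperature with membrane potential dye containing 100 uM RO 20-1724. Compound exposure was 30 min, and depolarization was read as fluorescence at 590 nm.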
p53ts 32C tox: qHTS Screen for Compounds that Selectively Target Cancer Cells with p53 Mutations: Cytotoxicity of p53ts Cells at the Permissive Temperature; H1299-p53A138V at 32C, ATP luminescence viability, 24 h; Potency, µM (titrated, usually from 46.1 µM), for inactives: at the highest dose activity change, negative = cytotoxicity, usual class: cytotoxic; hit rate 0.93% among 130,000;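 note: potency is the fitted concentration of half-maximal effect; 0% = DMSO and -100% = full killing by reference compound; nearly all actives have a fitted effect of over 55% in size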
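ATP-content luminescence (ATPlite) read-out after 24 h compound exposure at 32C in H1299-p53A138V cells (600/well). Tested up to 46 uM. Normalized to DMSO (0%) and 100 uM tamoxifen (100% killing); Hill-fit AC50.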
p53ts 39C tox: qHTS Screen for Compounds that Selectively Target Cancer Cells with p53 Mutations: Cytotoxicity of p53ts Cells at the Nonpermissive Temperature. Potency, µM (series often up to 46.1 µM), without a hit: top-dose activity change, negative = cell killing, hits mostly cytotoxic. hit rate 1.5% among 130,000. AID 902, 2007. H1299-p53A138V viability at 39C, ATP luminescence, 24 h; note: potency is the fitted concentration of half-maximal effect; % is set by controls: 0 for no effect and ±100 for the full control effect; nearly all actives have a fitted effect of over 55% in size
IkB signaling: IkB Signaling; ABC-DLBCL IkBa-CBG/CBR dual luciferase ratio, 4 h; response scale: scaled: untreated 0%, proteasome inhibitor 100%; Potency, µM (top dose mostly 57.1 µM), inactives show at the highest dose IkBa stabilization activation; hit rate 0.04% among 110,000; AID 445, 2006; active = well fitted curve in the direction sought with a large enough effect in the signal ratio, not every such curve was filed as active; inconclusive = small, poorly fitted or top-dose-only effect, or a change in a side signal; the % refers to the signal ratio;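 note: potency is the fitted concentration of half-maximal effect; the direction sought is a rising ratio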
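In this assay, an IκBα–CBG68 fusion accumulates when IKK-driven degradation is blocked; native CBR normalizes for cell number. OCI-Ly3 cells were treated 4 h with compound and doxycycline, then green and red light read after Chroma-Glo addition.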
parental cAMP: Confirmation Concentration-Response Assay for Agonists of the Thyroid Stimulating Hormone Receptor: Activators of Intracellular cAMP Concentrations in Parental HEK 293; shares compounds with TSHR ag; 150 tested, under 10 active; parental HEK293 CNG biosensor, cAMP membrane potential fluorescence; activity change, negative = inhibition, % at 32.9 µM
The depositor's hits bear a star; ? = inconclusive; . = not tested or not shown; [ ] = another dose, or the depositor's remark. The list is not random: actives were taken first. Their share in the collection is about 3.1%. Unless noted, calls come from the whole dose curve; as a rule, active = well fitted curve in the direction sought with a large enough effect; inconclusive = small, poorly fitted or top-dose-only effect, or another doubt; inactive = no such curve, though single readings can be large; an effect the other way counts as inactive or inconclusive.

SMILES	Peg3 imprint	HEK293 cAMP cs	TSHR ag	p53ts 32C tox	p53ts 39C tox	IkB signaling	others
O=C(CN(Cc1ccc(F)cc1)S(=O)(=O)c1ccccc1)N1CCCCC1	-9.2%	27.7%	25.1µM*	7.0%	1.8%	-0.7%	parental cAMP=-6.6
COc1ccc(OCc2nn3c(-c4ccccn4)nnc3s2)cc1	-10.9%	5.6%	13.6%	-6.9%	1.6%	-2.5%
CN(Cc1ccco1)C(=O)Cn1c(=O)oc2cc(S(=O)(=O)NCc3ccccc3)ccc21	-11.7%	12.2%	25.1µM*	-3.4%	-3.2%	2.0%	parental cAMP=-3.7
O=c1cc(-c2ccccc2)nc2nc(CCc3ccccc3)[nH]n12	-8.8%	-1.5%	-8.2%	12.9%	7.7%	4.7%
Cc1cc(C(=O)Cn2nnc3ccccc3c2=O)c(C)n1Cc1cccs1	-29.7%	?	?	15.8µM*	12.6µM*	?
COc1cccc(NC(=O)C2CCN(c3ccc(Sc4ccc(C)cc4)nn3)CC2)c1	-3.1%[10.9 µM]	.	.	7.4%	-3.1%	?
CCOC(=O)c1cnc(NCc2ccccc2)nc1C	-4.4%	13.7%	19.9%	2.4%	6.4%	8.4%
O=C(Nc1ccccc1)C1CCCCC1	.	.	.	0.2%	-10.8%	.
O=c1[nH]c(CSc2nnc(-c3ccncc3)n2Cc2ccco2)nc2ccccc12	-13.2%	0.8%	0.6%	8.3%	3.2%	0.8%
COC(=O)[C@@]1(Cc2ccccc2)[C@H]2c3cc(C(=O)N4CCCC4)n(CC4CC4)c3C[C@H]2CN1C(=O)c1ccccc1	-17.1%	2µM*	?	31.7%	50.6%	.
O=C(NC1CCCCCC1)C1c2ccccc2C(=O)N1Cc1ccco1 (stereo not drawn)	-11.5%	12.6µM*	?	-6.7%	-0.6%	0.7%
O=C(NCc1ccco1)C1CCN(C(=O)c2cc3sccc3n2Cc2ccc(Cl)cc2)CC1	-24.9%	12.6µM*	?	13.8%	16.4%	?
Cc1ccc(S(=O)(=O)N(CC(=O)N2CCC(C(N)=O)CC2)Cc2ccc(F)cc2)cc1	-4.4%	2.2%	3.6%	-5.7%	6.4%	-2.7%
COc1ccc(-c2nc(Cn3c(SCc4cccc(F)c4)nc4ccncc43)c(C)o2)cc1OC	-23.2%	-15.7%	-43.2%	-14.5%	-10.2%	2.4%
Cc1nc2ccccc2c2oc(C(=O)NCC3COc4ccccc4O3)cc12 (stereo not drawn)	-24.9%	25.1µM*	?	?	-28.8%	?
CCOC(=O)c1c(-c2ccccc2)oc2ccc(NS(=O)(=O)c3ccc(OC)cc3)cc12	-21.0%[10.9 µM]	.	.	20.2%	-15.6%	?
CCC/C=C(\CCC)C(NC(=O)c1cccs1)c1ccc(C(=O)OC)cc1 (stereo not drawn)	10.2%	12.6µM*	?	14.5%	7.7%	.
O=C(Nc1ccc(F)cc1)c1csc2c1CCCCC2	-6.5%[10.9 µM]	.	.	15.8µM*	?	-0.1%
COc1ccc2nc(SCC(N)=O)[nH]c2c1	-15.6%	14.5%	-4.7%	4.1%	8.3%	-1.2%
CCOC(=O)c1ccc(NC(=O)c2ccc(CN3CCOCC3)cc2)cc1	-10.2%	19.8%	.	-0.9%	14.3%	0.0%	parental cAMP=11.0
CC(C)c1ccc(OCc2nc(-c3ccccn3)no2)c(Br)c1	-58.0%	?	?	?	?	?
COC(=O)c1ccc(COc2ccc3c(C)c(C)c(=O)oc3c2)o1	-87.2%	3.98µM*	?	-13.9%	-8.6%	?
CCOC(=O)c1ccc(Oc2cc(C)nc(SC)n2)cc1	-23.5%	3.16µM*	?	4.7%	23.1%	0.9%
C=CC(C1=CC(=O)C(OC)=CC1=O)c1ccc(OC)cc1 (stereo not drawn)	-45.9%	.	.	-9.4%	17.1%	.
CCCc1oc2ccc(NS(=O)(=O)c3ccc(OCC)cc3)cc2c1C(=O)OCC	-17.2%[10.9 µM]	.	.	?	20µM*	?
SMILES	Peg3 imprint	HEK293 cAMP cs	TSHR ag	p53ts 32C tox	p53ts 39C tox	IkB signaling	others
Cc1ccc(NC(=O)NCC2CCN(Cc3cccc(Cl)c3)CC2)cc1Cl	-18.8%[10.9 µM]	.	.	-18.2%	15.8µM*	?
O=C1C2C3CCCC3=C3CCCC3C2C(=O)N1c1ccc(Cl)cc1 (stereo not drawn)	.	4.1%	3.16µM*	-16.4%	-22.0%	16.3%	parental cAMP=-8.7
COC(=O)[C@@]1(Cc2ccc(F)cc2)[C@H]2c3cc(C(=O)N4CCCC4)n(CCSCCO)c3C[C@H]2CN1C(=O)c1ccccc1	15.2%	15.7%	11.1%	13.9%	-3.3%	.
Cc1ccc(-n2ncc(C(=O)NC3CCN(Cc4ccccc4)CC3)c2C2CCN(C(=O)OC(C)(C)C)CC2)cc1C	1.8%[10.9 µM]	.	.	13.7%	15.2%	?
N#Cc1ccc(CN2CCCC3(CCN(S(=O)(=O)c4ccccc4)CC3)C2)cc1	.	12.6µM*	?	-0.5%	1.1%	2.7%[11.4 µM]
COc1ccccc1CNC(=O)Cn1ncc2c(C)n(Cc3ccccc3Cl)c(C)c2c1=O	1.9%[10.9 µM]	.	.	-2.9%	?	?
Clc1ccc(C(c2nnnn2C2CCCCC2)N(Cc2cccnc2)Cc2ccco2)cc1 (stereo not drawn)	-8.2%	3.16µM*	?	8.6%	-0.1%	?
COc1cccc2cc(C(C)=O)c(=O)oc12	-2.7%	-12.8%	-3.9%	9.0%	0.6%	1.1%
O=C(c1ccc(Br)o1)N(Cc1ccccc1)c1ccccn1	-16.8%	?	?	0.3%	-6.4%	5.3%	parental cAMP=4.0
COc1ccccc1N(C(=O)c1ccco1)C(C(=O)NC1CCCC1)c1cccnc1 (stereo not drawn)	-18.3%	?	?	3.3%	20.4%	1.3%
Cc1cccc(NC(=O)CSc2nnc(-c3ccccc3)n2N)c1C	-13.2%	-12.9%	3.4%[11.4 µM]	-4.8%	-0.4%	1.7%	parental cAMP=-2.2[25.6 µM]
Cc1ccc(NC(=O)c2nc(S(=O)(=O)Cc3ccc(F)cc3)ncc2Cl)cc1C	-39.7%[10.9 µM]	.	.	15.8µM*	2.51µM*	?
COc1ccc(Cn2c(C(=O)O)c(CNCC(C)c3ccccc3)c3ccc(OC)cc32)cc1 (stereo not drawn)	-5.7%[10.9 µM]	.	.	-5.3%	-19.0%	?
CCCNC(=O)C1CCN(Cc2cc3ccccc3n2Cc2ccccc2)CC1	-11.2%[10.9 µM]	.	.	2.9%	-11.0%	?
C[C@H](N)C(=O)OC(C)(C)Cc1ccc(Cl)cc1	.	-3.1%	-5.3%	-7.3%	5.4%	-4.6%
